These results are taken from ChEMBL document CHEMBL2218924, “A broad activity screen in support of a chemogenomic map for kinase signalling research and drug discovery” (Biochem J, 2013).

Assay [1] addresses Death-associated protein kinase 1 (Homo sapiens) (UniProt P53355). The conditions noted are these: at 1 µM.
For assay [2] the target is unchanged. To be noted: at 10 µM.
Assay [3] deals with Death-associated protein kinase 2 (Homo sapiens) (UniProt Q9UIK4). To be noted: at 1 µM.
The target is the same in assay [4]. The conditions noted are these: at 10 µM.
In assay [5] the target is T1, Serine/threonine-protein kinase DCLK2 (Homo sapiens) (UniProt Q8N568).
T1 sequence (whole entry): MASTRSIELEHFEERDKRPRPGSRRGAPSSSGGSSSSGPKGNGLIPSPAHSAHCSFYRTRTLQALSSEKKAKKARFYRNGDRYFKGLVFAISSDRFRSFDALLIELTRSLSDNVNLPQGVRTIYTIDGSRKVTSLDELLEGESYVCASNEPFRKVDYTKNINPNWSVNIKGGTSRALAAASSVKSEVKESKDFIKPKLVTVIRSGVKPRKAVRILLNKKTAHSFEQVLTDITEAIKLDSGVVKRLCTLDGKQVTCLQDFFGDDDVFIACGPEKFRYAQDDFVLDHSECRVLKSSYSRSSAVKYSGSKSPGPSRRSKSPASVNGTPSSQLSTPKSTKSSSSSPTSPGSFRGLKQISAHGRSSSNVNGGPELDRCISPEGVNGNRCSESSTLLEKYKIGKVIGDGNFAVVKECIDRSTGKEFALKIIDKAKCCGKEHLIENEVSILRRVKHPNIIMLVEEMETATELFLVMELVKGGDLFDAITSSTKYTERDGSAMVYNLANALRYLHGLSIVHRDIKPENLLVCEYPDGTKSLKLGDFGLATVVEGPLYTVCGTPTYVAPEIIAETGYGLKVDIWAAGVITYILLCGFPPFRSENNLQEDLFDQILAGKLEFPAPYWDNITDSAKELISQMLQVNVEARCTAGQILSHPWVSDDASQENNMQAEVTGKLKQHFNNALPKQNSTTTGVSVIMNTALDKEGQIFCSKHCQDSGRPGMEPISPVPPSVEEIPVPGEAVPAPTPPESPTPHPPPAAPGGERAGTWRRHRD
The conditions noted are these: at 1 µM.

The target in assay [6] is T1, Serine/threonine-protein kinase DCLK2 (Homo sapiens). The conditions noted are these: at 10 µM.
The target in assay [7] is T2, Discoidin domain-containing receptor 2 (Homo sapiens) (UniProt Q16832).
T2 sequence (whole entry): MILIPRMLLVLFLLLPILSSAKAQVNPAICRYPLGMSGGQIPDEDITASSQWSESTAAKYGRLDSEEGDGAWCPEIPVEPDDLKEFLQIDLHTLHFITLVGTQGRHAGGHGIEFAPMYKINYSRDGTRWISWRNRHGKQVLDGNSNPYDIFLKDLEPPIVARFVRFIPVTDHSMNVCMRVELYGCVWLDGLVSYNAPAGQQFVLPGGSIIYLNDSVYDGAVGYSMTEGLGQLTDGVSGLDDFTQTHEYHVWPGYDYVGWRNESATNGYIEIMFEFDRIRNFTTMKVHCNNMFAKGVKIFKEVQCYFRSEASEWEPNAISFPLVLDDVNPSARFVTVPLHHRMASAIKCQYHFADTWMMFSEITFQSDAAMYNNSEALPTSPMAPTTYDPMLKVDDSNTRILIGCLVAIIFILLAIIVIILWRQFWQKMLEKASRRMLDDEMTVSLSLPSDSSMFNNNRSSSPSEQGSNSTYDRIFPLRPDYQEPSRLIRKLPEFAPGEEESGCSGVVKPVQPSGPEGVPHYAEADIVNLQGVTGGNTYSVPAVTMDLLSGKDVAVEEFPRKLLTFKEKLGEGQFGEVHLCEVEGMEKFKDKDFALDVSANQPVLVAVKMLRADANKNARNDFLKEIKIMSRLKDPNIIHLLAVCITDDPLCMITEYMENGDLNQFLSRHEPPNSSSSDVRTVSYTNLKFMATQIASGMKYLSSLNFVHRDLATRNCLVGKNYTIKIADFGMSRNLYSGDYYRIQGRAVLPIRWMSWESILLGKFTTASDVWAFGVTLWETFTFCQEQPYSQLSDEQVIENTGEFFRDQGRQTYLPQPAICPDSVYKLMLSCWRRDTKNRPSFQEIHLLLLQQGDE
The conditions noted are these: at 10 µM.

Assay [8] concerns the target T3, Myotonin-protein kinase (Homo sapiens) (UniProt Q09013).
T3 sequence (whole entry): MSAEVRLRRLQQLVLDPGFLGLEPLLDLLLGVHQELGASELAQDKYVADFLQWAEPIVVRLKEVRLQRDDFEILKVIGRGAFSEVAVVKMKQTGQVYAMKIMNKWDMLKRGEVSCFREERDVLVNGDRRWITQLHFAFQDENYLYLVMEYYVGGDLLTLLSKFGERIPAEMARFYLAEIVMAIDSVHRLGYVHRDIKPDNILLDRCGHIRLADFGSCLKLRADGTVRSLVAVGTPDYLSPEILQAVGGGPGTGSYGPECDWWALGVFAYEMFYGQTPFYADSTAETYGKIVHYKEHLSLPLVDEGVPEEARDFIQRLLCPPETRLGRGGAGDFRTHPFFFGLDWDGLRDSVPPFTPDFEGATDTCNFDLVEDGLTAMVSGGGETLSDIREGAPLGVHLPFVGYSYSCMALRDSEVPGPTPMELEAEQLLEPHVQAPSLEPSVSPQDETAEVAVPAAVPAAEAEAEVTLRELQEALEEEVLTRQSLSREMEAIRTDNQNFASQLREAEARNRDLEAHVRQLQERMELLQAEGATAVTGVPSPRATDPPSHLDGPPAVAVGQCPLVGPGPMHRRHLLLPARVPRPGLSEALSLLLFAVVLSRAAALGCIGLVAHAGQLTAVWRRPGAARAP
The conditions noted are these: at 1 µM.

The target of assay [9] is T3, Myotonin-protein kinase (Homo sapiens). The conditions noted are these: at 10 µM.
Assay [10] addresses T4, Serine/threonine-protein kinase 17A (Homo sapiens) (UniProt Q9UEE5).
T4 sequence (whole entry): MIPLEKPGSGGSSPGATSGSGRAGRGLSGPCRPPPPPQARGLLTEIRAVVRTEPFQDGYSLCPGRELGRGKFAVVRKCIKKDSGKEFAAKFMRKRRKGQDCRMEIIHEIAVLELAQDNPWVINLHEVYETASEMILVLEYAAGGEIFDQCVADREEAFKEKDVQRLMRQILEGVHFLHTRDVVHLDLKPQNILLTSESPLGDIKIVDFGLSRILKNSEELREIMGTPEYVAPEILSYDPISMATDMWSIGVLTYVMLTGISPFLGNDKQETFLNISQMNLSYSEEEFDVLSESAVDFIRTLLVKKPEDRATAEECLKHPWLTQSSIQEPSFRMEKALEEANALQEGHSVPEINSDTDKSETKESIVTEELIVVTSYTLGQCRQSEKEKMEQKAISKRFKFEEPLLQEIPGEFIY
The conditions noted are these: at 1 µM.

Assay [11] has as its target T4, Serine/threonine-protein kinase 17A (Homo sapiens). The conditions noted are these: at 10 µM.
Assay [12] has as its target T5, Dual specificity tyrosine-phosphorylation-regulated kinase 2 (Homo sapiens) (UniProt Q92630).
T5 sequence (whole entry): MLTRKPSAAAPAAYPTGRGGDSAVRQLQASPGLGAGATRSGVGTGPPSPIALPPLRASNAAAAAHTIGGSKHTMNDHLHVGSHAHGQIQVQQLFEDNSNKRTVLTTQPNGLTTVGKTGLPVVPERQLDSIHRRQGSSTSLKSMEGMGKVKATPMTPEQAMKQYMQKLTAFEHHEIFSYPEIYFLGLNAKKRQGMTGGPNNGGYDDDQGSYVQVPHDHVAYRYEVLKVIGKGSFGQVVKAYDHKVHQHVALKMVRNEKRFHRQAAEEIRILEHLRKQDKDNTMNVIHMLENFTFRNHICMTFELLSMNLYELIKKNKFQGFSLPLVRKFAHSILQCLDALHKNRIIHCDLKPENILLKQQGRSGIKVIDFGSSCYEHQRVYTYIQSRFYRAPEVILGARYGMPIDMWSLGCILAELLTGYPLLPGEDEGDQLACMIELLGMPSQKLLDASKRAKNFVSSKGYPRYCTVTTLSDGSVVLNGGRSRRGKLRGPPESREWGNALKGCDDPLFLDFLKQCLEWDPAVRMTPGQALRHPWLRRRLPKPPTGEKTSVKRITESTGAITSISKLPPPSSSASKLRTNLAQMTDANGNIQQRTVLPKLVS
The conditions noted are these: at 10 µM.

Assay [13] deals with Epidermal growth factor receptor (Homo sapiens) (UniProt P00533). To be noted: at 10 µM.
Sequence of Epidermal growth factor receptor (Homo sapiens) (P00533 whole entry): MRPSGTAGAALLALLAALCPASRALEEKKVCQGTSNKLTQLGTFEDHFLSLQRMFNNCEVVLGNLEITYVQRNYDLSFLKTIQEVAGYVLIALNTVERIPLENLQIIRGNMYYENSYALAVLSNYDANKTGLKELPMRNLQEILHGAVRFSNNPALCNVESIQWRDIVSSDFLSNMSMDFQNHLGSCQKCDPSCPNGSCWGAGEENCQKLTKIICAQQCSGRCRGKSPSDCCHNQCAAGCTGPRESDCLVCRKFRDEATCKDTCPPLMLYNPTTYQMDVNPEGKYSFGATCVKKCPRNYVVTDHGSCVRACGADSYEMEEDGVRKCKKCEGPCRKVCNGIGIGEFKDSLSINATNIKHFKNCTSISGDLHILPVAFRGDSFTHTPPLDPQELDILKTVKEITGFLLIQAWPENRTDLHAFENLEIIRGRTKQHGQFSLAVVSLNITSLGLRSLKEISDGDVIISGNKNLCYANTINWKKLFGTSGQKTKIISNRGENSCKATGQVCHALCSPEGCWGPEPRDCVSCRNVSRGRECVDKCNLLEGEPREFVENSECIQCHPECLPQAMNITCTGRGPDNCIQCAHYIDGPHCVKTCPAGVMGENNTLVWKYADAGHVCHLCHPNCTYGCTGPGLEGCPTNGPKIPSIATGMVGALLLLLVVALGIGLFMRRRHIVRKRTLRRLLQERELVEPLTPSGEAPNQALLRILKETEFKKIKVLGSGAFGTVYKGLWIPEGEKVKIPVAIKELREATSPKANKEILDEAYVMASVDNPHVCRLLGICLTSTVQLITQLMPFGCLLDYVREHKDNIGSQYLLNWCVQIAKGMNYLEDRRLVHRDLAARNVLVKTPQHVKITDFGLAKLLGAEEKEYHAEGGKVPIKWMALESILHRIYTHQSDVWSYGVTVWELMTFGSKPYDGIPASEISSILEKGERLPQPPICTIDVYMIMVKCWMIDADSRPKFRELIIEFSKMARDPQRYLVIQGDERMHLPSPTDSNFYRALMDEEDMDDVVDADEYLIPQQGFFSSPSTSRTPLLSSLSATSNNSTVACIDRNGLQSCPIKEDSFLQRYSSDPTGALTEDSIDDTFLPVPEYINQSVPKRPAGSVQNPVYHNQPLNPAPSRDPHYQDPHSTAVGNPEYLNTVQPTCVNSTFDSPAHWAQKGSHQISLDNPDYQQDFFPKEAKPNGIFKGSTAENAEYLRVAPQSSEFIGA
The target in assay [14] is T6, Ephrin type-A receptor 1 (Homo sapiens) (UniProt P21709).
T6 sequence (whole entry): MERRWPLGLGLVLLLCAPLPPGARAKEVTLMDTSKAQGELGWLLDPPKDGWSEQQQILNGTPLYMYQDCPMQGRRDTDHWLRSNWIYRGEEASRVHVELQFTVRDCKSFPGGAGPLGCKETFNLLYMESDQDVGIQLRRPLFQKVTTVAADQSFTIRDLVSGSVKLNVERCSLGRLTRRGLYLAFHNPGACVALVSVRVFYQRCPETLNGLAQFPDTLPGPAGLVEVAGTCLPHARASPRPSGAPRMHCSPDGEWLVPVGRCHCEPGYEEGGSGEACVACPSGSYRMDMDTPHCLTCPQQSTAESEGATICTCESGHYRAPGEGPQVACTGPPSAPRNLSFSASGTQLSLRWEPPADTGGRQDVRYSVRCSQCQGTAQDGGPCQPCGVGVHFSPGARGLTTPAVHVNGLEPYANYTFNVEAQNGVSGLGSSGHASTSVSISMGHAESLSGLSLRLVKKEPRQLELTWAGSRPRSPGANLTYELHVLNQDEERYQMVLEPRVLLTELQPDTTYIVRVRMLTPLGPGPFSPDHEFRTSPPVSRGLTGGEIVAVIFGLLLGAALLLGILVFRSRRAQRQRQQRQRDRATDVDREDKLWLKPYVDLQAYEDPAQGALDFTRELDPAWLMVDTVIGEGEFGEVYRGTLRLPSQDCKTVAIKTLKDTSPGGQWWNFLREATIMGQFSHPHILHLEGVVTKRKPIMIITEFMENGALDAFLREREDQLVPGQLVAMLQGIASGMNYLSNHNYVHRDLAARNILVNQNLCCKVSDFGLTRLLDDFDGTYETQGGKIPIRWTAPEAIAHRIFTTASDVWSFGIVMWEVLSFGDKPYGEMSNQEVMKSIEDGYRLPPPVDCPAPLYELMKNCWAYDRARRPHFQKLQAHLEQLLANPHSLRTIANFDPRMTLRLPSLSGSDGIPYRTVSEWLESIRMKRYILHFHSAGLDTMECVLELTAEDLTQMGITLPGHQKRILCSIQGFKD
To be noted: at 1 µM.

Assay [15] has as its target T6, Ephrin type-A receptor 1 (Homo sapiens). To be noted: at 10 µM.
The target of assay [16] is Ephrin type-A receptor 2 (Homo sapiens) (UniProt P29317). To be noted: at 1 µM.
Sequence of Ephrin type-A receptor 2 (Homo sapiens) (P29317 whole entry): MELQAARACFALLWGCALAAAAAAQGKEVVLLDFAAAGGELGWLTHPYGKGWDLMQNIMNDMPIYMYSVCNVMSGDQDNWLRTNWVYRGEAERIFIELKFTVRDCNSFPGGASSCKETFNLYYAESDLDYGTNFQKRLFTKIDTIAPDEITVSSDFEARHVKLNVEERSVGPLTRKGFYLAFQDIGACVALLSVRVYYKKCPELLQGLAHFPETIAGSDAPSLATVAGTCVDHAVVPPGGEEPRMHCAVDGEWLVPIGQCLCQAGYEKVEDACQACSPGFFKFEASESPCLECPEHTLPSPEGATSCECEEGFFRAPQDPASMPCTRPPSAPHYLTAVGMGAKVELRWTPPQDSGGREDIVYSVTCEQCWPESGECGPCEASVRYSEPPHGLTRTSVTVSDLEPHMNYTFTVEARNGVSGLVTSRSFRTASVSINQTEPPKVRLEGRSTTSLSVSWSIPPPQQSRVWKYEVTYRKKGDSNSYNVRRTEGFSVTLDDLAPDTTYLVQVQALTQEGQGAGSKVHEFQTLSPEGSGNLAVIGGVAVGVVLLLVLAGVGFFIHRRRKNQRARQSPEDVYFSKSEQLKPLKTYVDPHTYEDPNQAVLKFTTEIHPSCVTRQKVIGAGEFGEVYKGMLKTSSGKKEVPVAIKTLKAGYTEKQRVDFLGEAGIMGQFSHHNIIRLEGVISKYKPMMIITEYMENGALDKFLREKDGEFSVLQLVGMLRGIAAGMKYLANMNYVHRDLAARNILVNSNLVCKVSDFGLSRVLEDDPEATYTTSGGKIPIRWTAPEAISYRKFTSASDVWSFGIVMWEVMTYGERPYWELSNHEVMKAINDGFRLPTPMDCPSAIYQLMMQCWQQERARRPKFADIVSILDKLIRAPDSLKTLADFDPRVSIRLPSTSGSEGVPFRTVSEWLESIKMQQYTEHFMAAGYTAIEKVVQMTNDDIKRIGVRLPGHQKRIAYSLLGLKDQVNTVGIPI
Assay [17] shares this target. The conditions noted are these: at 10 µM.
For assay [18], the target named is T7, Ephrin type-A receptor 3 (Homo sapiens) (UniProt P29320).
T7 sequence (whole entry): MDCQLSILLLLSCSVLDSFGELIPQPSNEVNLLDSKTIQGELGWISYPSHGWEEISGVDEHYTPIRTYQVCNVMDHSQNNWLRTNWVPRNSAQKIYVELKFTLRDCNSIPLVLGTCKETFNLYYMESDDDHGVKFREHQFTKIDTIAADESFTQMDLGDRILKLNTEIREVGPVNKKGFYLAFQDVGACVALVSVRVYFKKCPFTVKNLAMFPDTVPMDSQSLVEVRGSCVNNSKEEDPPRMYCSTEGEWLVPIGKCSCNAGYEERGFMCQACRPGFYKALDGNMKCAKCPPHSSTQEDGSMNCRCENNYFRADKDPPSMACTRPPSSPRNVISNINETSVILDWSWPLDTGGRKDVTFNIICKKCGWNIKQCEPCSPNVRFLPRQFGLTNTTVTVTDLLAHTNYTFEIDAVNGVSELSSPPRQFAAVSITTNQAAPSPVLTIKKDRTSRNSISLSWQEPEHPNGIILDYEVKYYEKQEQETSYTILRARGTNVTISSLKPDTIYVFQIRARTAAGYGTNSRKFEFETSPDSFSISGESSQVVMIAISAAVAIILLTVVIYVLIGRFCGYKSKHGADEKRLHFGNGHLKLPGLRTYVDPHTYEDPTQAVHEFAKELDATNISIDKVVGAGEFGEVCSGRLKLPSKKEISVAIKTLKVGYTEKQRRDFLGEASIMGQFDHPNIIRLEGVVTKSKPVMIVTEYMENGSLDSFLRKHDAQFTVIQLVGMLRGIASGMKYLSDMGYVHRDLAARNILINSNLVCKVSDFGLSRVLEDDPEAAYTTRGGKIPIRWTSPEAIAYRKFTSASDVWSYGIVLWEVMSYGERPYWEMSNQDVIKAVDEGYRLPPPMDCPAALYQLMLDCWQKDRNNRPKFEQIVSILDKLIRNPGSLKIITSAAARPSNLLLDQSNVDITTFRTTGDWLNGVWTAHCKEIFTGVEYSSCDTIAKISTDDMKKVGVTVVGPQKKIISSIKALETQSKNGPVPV
The conditions noted are these: at 1 µM.

Sequence of Death-associated protein kinase 1 (Homo sapiens) (P53355 whole entry, looked up): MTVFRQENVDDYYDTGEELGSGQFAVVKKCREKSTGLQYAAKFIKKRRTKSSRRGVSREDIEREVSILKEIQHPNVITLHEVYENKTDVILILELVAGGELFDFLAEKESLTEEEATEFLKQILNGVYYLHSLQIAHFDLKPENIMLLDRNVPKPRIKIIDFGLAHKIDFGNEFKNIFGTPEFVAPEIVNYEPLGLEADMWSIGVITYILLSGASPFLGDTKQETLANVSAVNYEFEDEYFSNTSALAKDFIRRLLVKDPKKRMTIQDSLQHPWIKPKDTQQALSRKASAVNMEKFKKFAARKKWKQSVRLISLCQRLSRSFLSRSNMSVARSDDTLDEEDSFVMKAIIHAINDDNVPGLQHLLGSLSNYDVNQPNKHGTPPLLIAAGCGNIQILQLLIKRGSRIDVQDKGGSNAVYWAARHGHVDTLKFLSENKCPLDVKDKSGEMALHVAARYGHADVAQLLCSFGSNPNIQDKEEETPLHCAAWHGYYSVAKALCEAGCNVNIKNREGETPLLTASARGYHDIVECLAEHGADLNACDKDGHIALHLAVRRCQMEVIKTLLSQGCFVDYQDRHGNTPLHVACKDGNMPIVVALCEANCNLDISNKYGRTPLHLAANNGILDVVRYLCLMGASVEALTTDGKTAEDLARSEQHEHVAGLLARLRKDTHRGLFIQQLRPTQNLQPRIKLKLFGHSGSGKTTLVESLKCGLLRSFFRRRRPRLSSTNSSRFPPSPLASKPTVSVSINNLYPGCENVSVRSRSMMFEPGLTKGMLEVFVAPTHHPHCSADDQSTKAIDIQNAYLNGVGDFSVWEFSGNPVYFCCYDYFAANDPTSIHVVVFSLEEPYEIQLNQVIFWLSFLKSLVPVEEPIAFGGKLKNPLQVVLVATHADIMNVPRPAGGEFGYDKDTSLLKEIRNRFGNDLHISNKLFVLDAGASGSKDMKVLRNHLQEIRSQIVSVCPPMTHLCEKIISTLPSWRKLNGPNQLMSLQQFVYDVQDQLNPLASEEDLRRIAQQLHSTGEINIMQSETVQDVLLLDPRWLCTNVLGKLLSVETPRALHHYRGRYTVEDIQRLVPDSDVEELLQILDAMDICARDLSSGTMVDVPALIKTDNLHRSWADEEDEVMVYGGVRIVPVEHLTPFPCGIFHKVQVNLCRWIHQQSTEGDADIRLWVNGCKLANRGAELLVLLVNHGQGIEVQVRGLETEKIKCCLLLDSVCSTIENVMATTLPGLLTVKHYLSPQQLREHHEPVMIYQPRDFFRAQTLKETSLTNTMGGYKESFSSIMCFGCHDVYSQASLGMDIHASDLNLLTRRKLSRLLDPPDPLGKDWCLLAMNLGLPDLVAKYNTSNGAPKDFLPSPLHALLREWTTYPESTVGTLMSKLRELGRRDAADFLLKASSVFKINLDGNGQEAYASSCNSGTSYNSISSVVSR
Sequence of Death-associated protein kinase 2 (Homo sapiens) (Q9UIK4 whole entry, looked up): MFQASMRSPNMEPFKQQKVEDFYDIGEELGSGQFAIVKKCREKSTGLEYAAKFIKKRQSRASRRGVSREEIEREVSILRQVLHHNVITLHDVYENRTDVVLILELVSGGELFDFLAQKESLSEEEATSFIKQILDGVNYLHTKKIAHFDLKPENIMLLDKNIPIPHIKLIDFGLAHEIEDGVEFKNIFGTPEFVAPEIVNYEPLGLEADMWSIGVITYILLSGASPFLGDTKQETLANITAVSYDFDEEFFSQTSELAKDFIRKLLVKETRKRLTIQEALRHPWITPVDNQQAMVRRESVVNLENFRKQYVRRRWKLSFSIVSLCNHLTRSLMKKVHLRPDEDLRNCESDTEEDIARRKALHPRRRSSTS

As a reminder, the residual activity is the signal under treatment as a percentage of the control signal. As for `CCn1cnc2c(Nc3cccc(Cl)c3)nc(N[C@@H]3CCCC[C@@H]3N)nc21`, the residual activity in assay [1] was determined as 96%; in [2], 85%; in assay [3], 92%; in assay [4], 76%; in [5], 124%; in assay [6], 67%. The residual activity in assay [7] was found to be 78%; in [8], 123%; in assay [9], 80%; in assay [10], 90%; in assay [11] it was 83%; in [12], 85%. In addition, the residual activity is 95% in assay [13]; 15% in [14]; 3% in assay [15]; 66% in assay [16]; 24% in assay [17]; 61% in assay [18].

In the case of `CSc1nc(-c2ccc(F)cc2)c(-c2ccnc(NC(C)c3ccccc3)c2)[nH]1` (stereo not given), in [1], the residual activity was 91%.

Consider `N#C/C(=C(\N)Sc1ccc(N)cc1)c1ccccc1C(F)(F)F`, for which the residual activity in assay [1] is 84%.
